Compounds without any hit were thinned out: in the full panel of roughly 83,000, 20% have a hit.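 Interpretation: 100, growth as untreated; towards 0, rising growth inhibition; 0, no net growth; 0 to -100, cell death. Compounds scoring below 10 were considered active.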 The source made the active and inactive calls.
Assays:
Test in all cases: NCI-60 one-dose screen, 48 h (100 = growth as untreated, 0 = no growth, -100 = all killed)
Conditions in all cases: 10 µM unless noted
T-47D breast = test system: T-47D breast
BT-549 breast = test system: BT-549 breast
MDA-MB-435 melanoma = test system: MDA-MB-435 melanoma
SW-620 colon = test system: SW-620 colon
MCF7 breast = test system: MCF7 breast
HCT-116 colon = test system: HCT-116 colon
HCC-2998 colon = test system: HCC-2998 colon
KM12 colon = test system: KM12 colon

Measured: growth

CC(C)(CNC1CCCCC1)OC(=O)c1ccccc1
inactive: T-47D breast 104% | BT-549 breast 99.7% | MDA-MB-435 melanoma 107% | SW-620 colon 110% | MCF7 breast 107% | HCT-116 colon 103% | HCC-2998 colon 111% | KM12 colon 102%

COc1cc([C@@H]2c3cc4c(cc3[C@H](O)[C@H]3COC[C@@H]23)OCO4)cc(OC)c1OC
active: MDA-MB-435 melanoma -12.4%
inactive: T-47D breast 83.7% | BT-549 breast 90.6% | SW-620 colon 54.4% | MCF7 breast 30.9% | HCT-116 colon 66.7% | HCC-2998 colon 85.5% | KM12 colon 49.5%

CCCCCCCCCCCCCCCCCCOP(=O)(O)O
inactive: T-47D breast 106% | BT-549 breast 114% | MDA-MB-435 melanoma 101% | SW-620 colon 91.3% | MCF7 breast 101% | HCT-116 colon 106% | HCC-2998 colon 108% | KM12 colon 110%

NNC(=O)CNc1ccc2ccccc2c1
inactive: T-47D breast 108% | BT-549 breast 93.4% | MDA-MB-435 melanoma 111% | SW-620 colon 99.8% | MCF7 breast 102% | HCT-116 colon 107% | HCC-2998 colon 140% | KM12 colon 97.2%

CC[n+]1c(C)ccc2cc(C)ccc21
inactive: T-47D breast 91.3% | BT-549 breast 95% | MDA-MB-435 melanoma 118% | SW-620 colon 99.5% | MCF7 breast 94.1% | HCT-116 colon 97.1% | KM12 colon 80.7%

COc1nc(OC)nc(-c2cc(C(=O)c3ccc(Br)cc3)n3cc(C)cc(C)c23)n1
inactive: T-47D breast 37.9% | BT-549 breast 42.7% | MDA-MB-435 melanoma 94.9% | SW-620 colon 89.7% | MCF7 breast 70.5% | HCT-116 colon 36.5% | HCC-2998 colon 86.2% | KM12 colon 94.2%

COC1=C(OC)C(=O)c2ccccc2C1=O
inactive: T-47D breast 59.1% | BT-549 breast 101% | MDA-MB-435 melanoma 111% | SW-620 colon 97% | MCF7 breast 86.3% | HCT-116 colon 96.2% | HCC-2998 colon 94.5% | KM12 colon 105%

FC(F)(F)c1cccc(-c2[nH]ncc2-c2nnnn2-c2ccccc2)c1
active: MDA-MB-435 melanoma -7.25%
inactive: T-47D breast 44.9% | BT-549 breast 42.8% | SW-620 colon 16.5% | MCF7 breast 24.1% | HCT-116 colon 20.7% | HCC-2998 colon 31.1% | KM12 colon 23.9%

COc1cc(N)c2nccc(C)c2c1OC
inactive: T-47D breast 108% | BT-549 breast 83.3% | MDA-MB-435 melanoma 110% | SW-620 colon 94.1% | MCF7 breast 113% | HCC-2998 colon 149% | KM12 colon 101%

COc1cc(/C=C/C(=O)c2ccc(F)cc2)ccc1OCCCCOc1cc2c(cc1OC)C(=O)N1CCCC1C=N2 (stereo not drawn)
active: T-47D breast 1.74% | BT-549 breast -49.9% | MDA-MB-435 melanoma -71% | SW-620 colon -59% | MCF7 breast -19.5% | HCC-2998 colon -87.5% | KM12 colon -64.1%

Oc1ccccc1/C=N/N=C\c1ccccc1Cl
inactive: T-47D breast 67.1% | BT-549 breast 86.2% | MDA-MB-435 melanoma 107% | SW-620 colon 94.6% | HCT-116 colon 100% | HCC-2998 colon 100% | KM12 colon 88.4%

N=C(N)c1ccc(-c2ccc(-c3cc(Cl)cc(Cl)c3)s2)cc1
active: T-47D breast -54% | BT-549 breast -45.7% | MDA-MB-435 melanoma -90.2% | SW-620 colon -70.9% | HCT-116 colon -78.7% | HCC-2998 colon -65.2% | KM12 colon -77.4%

Cc1nnc(/N=C2\NC(=O)/C(=C/C=C/c3ccccc3)S2)s1
inactive: T-47D breast 53.8% | BT-549 breast 52.2% | MDA-MB-435 melanoma 16.3% | SW-620 colon 74.1% | HCT-116 colon 36.9% | HCC-2998 colon 67% | KM12 colon 42.7%

CCCCCCCCC(=O)Nc1ccc(O)cc1
inactive: T-47D breast 88.7% | BT-549 breast 80.5% | MDA-MB-435 melanoma 98.3% | SW-620 colon 103% | MCF7 breast 97.9% | HCC-2998 colon 83.7% | KM12 colon 90.9%

Nc1cc(N)c2nc(-c3ccccc3)c(NCCc3ccc(Cl)c(Cl)c3)nc2c1
active: T-47D breast -11.5% | BT-549 breast -70.4% | MDA-MB-435 melanoma -88.2% | SW-620 colon -86.7% | MCF7 breast -2.91% | HCC-2998 colon -94.9% | KM12 colon -83.4%

CC[N+](C)(C)N
inactive: T-47D breast 103% | BT-549 breast 105% | MDA-MB-435 melanoma 109% | SW-620 colon 105% | MCF7 breast 91.7% | HCC-2998 colon 113% | KM12 colon 107%

CCOP1(=O)CC(C)=C(Cl)C(P(=O)(O)O)C1 (stereo not drawn)
inactive: T-47D breast 98.6% | BT-549 breast 97.4% | MDA-MB-435 melanoma 107% | SW-620 colon 110% | MCF7 breast 109% | HCC-2998 colon 94.4% | KM12 colon 105%

O=C(CCCC(=O)Nc1ccc(Cn2nnc3cc(Cl)c(Cl)cc32)cc1)Nc1ccc(CN2N=NC3C=C(Cl)C(Cl)=CC32)cc1 (stereo not drawn)
inactive: T-47D breast 49% | BT-549 breast 71.5% | MDA-MB-435 melanoma 87.8% | SW-620 colon 85.8% | MCF7 breast 66.6% | HCC-2998 colon 90.2% | KM12 colon 79.9%

CCn1cnc(C[C@H](NC(=O)[C@@H](NC(=O)Nc2cc(C(F)(F)F)cc(C(F)(F)F)c2)C(C)C)C(=O)OC)c1
active: T-47D breast -77.8% [100 µM] | BT-549 breast -97.6% [100 µM] | MDA-MB-435 melanoma -87.1% [100 µM] | SW-620 colon -44.1% [100 µM] | MCF7 breast -55.7% [100 µM] | HCC-2998 colon -86.3% [100 µM] | KM12 colon -81.9% [100 µM]

CCCNC(=O)Oc1ccc(/C(=C(/CC)Cc2ccccc2)c2ccc(OCCN(CC)CC)cc2)cc1
inactive: T-47D breast 34.1% | BT-549 breast 97.4% | MDA-MB-435 melanoma 87.8% | SW-620 colon 70.9% | HCT-116 colon 49.1% | HCC-2998 colon 50% | KM12 colon 69.2%

COc1ccc(-c2nc(Nc3nc4ccccc4[nH]3)nc(N)c2C#N)cc1
inactive: T-47D breast 97.1% | BT-549 breast 86.4% | MDA-MB-435 melanoma 117% | SW-620 colon 108% | MCF7 breast 90.2% | KM12 colon 108%

NC(N)=N/N=C/c1cccc(Br)c1
inactive: T-47D breast 86.8% | BT-549 breast 87% | MDA-MB-435 melanoma 105% | SW-620 colon 102% | HCT-116 colon 92.5% | HCC-2998 colon 101% | KM12 colon 107%

c1ccc(Nc2ccccn2)cc1
inactive: T-47D breast 101% | BT-549 breast 98.8% | MDA-MB-435 melanoma 112% | SW-620 colon 110% | HCT-116 colon 103% | HCC-2998 colon 114% | KM12 colon 104%

COc1cc(NC(C)CCCN)c2nccc(C)c2c1OC (stereo not drawn)
inactive: T-47D breast 66.7% | BT-549 breast 98.2% | MDA-MB-435 melanoma 106% | SW-620 colon 83.5% | MCF7 breast 10.2% | HCC-2998 colon 96.7% | KM12 colon 101%

NC(N)=Nc1ccc(/C=C2\C=Cc3ccccc32)cc1
inactive: T-47D breast 50.6% | BT-549 breast 81.5% | MDA-MB-435 melanoma 21.6% | SW-620 colon 33.5% | HCT-116 colon 47.5% | HCC-2998 colon 62.6% | KM12 colon 15.2%

COc1ccc(C(=O)c2no[n+]([O-])c2C(=O)c2ccc(OC)cc2)cc1
active: SW-620 colon -82.9%
inactive: T-47D breast 24.7% | BT-549 breast 50.3% | MDA-MB-435 melanoma 44.3% | MCF7 breast 30.9% | HCC-2998 colon 110% | KM12 colon 102%

CCCCCc1ccnc(CC(=O)c2ccc(OC)cc2)c1
inactive: T-47D breast 82.3% | BT-549 breast 93.8% | MDA-MB-435 melanoma 102% | SW-620 colon 88.4% | MCF7 breast 87.4% | HCC-2998 colon 101% | KM12 colon 99.9%

Nc1ncn([C@@H]2O[C@H](CO)[C@@H](O)C2(F)F)c(=O)n1
inactive: T-47D breast 76.2% | BT-549 breast 53.6% | MDA-MB-435 melanoma 53% | SW-620 colon 51.2% | MCF7 breast 20.7% | HCC-2998 colon 60.4% | KM12 colon 61.2%

CC(C)(C)c1ccc([I+]c2ccc(C(C)(C)C)cc2)cc1
active: BT-549 breast -5.08% | MDA-MB-435 melanoma -49.1% | HCT-116 colon 7.47% | KM12 colon -30.6%
inactive: T-47D breast 11.3% | SW-620 colon 14.9% | HCC-2998 colon 13.4%

C[C@@H](c1ccc2c(c1)[nH]c1ccc(Cl)cc12)c1nc2ccccc2[nH]1
inactive: T-47D breast 62.3% | BT-549 breast 83.4% | MDA-MB-435 melanoma 103% | SW-620 colon 95.2% | MCF7 breast 27.6% | HCC-2998 colon 100% | KM12 colon 90.7%

CCCNC(=O)Oc1ccc(/C(=C(/C)Cc2ccc(OC)cc2)c2ccc(OCCN3CCCC3)cc2)cc1
inactive: T-47D breast 37% | BT-549 breast 82.7% | MDA-MB-435 melanoma 65.8% | SW-620 colon 77.7% | MCF7 breast 25.3% | HCC-2998 colon 62.5% | KM12 colon 78.7%

COc1cc2cc3cc4cc(OC)c(OC)cc4c(C)[n+]3cc2cc1OC (tested in a mixture with another compound)
inactive: T-47D breast 91.7% | BT-549 breast 85.5% | MDA-MB-435 melanoma 71% | SW-620 colon 83.2% | MCF7 breast 67.6% | HCC-2998 colon 102% | KM12 colon 80.4%

COc1cc2c(c3c1c(=O)c1cccc(F)c1n3C)C=CC(C)(C)O2
inactive: T-47D breast 89.2% | BT-549 breast 100% | MDA-MB-435 melanoma 94.9% | SW-620 colon 113% | HCT-116 colon 92.8% | HCC-2998 colon 101% | KM12 colon 76.6%

OCC(O)C(O)CC1SCCS1 (stereo not drawn)
inactive: T-47D breast 97.1% | BT-549 breast 102% | MDA-MB-435 melanoma 105% | SW-620 colon 99.7% | HCT-116 colon 104% | HCC-2998 colon 108% | KM12 colon 103%

CCCCCCCCCC[N+](C)(C)N
inactive: T-47D breast 96.7% | BT-549 breast 84.2% | MDA-MB-435 melanoma 91.9% | SW-620 colon 102% | MCF7 breast 98% | HCC-2998 colon 98.5% | KM12 colon 99.8%

O=C(N/N=C/c1ccccc1Cl)c1cccc2ccccc12
inactive: T-47D breast 98.5% | BT-549 breast 117% | MDA-MB-435 melanoma 105% | SW-620 colon 105% | MCF7 breast 90.9% | HCC-2998 colon 110% | KM12 colon 97.3%
